# What was measured:
# [1] = target: Tyrosine-protein kinase ABL1 (Homo sapiens) (UniProt P00519); conditions: at 1 µM
# [2] = target: Tyrosine-protein kinase ABL1 (Homo sapiens) (UniProt P00519); conditions: at 10 µM
# [3] = target: Tyrosine-protein kinase ABL2 (Homo sapiens) (UniProt P42684); conditions: at 1 µM
# [4] = target: Tyrosine-protein kinase ABL2 (Homo sapiens) (UniProt P42684); conditions: at 10 µM
# [5] = target: T1, Aurora kinase A (Homo sapiens) (UniProt O14965); conditions: at 1 µM
# T1 sequence (whole entry): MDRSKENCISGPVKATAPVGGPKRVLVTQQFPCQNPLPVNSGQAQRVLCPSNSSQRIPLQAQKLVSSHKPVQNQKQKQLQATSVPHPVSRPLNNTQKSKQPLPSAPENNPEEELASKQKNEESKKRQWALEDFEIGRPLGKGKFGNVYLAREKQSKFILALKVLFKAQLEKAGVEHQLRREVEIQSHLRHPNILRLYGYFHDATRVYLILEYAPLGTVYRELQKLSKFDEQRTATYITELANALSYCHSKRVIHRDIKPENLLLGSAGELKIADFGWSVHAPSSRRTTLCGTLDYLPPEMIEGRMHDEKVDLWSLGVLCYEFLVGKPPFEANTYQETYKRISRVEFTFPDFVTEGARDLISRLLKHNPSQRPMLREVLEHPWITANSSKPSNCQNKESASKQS
# [6] = target: T1, Aurora kinase A (Homo sapiens); conditions: at 10 µM
# [7] = target: Aurora kinase B (Homo sapiens) (UniProt Q96GD4); conditions: at 1 µM
# [8] = target: Aurora kinase B (Homo sapiens) (UniProt Q96GD4); conditions: at 10 µM
# [9] = target: T2, Aurora kinase C (Homo sapiens) (UniProt Q9UQB9); conditions: at 10 µM
# T2 sequence (whole entry): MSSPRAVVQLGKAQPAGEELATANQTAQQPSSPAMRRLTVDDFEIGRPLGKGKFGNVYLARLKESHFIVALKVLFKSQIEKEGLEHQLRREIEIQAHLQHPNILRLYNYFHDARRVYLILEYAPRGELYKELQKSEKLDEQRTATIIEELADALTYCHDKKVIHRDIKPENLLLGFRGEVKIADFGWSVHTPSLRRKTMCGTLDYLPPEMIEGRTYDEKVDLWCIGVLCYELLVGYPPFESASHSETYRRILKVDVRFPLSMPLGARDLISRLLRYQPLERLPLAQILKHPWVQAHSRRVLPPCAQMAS
# [10] = target: Tyrosine-protein kinase receptor UFO (Homo sapiens) (UniProt P30530); conditions: at 10 µM
# [11] = target: Protein-tyrosine kinase 6 (Homo sapiens) (UniProt Q13882); conditions: at 1 µM
# [12] = target: Protein-tyrosine kinase 6 (Homo sapiens) (UniProt Q13882); conditions: at 10 µM
# [13] = target: Tyrosine-protein kinase Blk (Homo sapiens) (UniProt P51451); conditions: at 1 µM
# [14] = target: Tyrosine-protein kinase Blk (Homo sapiens) (UniProt P51451); conditions: at 10 µM
# [15] = target: Tyrosine-protein kinase BTK (Homo sapiens) (UniProt Q06187); conditions: at 1 µM
# [16] = target: Tyrosine-protein kinase BTK (Homo sapiens) (UniProt Q06187); conditions: at 10 µM
# [17] = target: T3, Mitogen-activated protein kinase kinase kinase 5 (Homo sapiens) (UniProt Q99683); conditions: at 10 µM
# T3 sequence (whole entry): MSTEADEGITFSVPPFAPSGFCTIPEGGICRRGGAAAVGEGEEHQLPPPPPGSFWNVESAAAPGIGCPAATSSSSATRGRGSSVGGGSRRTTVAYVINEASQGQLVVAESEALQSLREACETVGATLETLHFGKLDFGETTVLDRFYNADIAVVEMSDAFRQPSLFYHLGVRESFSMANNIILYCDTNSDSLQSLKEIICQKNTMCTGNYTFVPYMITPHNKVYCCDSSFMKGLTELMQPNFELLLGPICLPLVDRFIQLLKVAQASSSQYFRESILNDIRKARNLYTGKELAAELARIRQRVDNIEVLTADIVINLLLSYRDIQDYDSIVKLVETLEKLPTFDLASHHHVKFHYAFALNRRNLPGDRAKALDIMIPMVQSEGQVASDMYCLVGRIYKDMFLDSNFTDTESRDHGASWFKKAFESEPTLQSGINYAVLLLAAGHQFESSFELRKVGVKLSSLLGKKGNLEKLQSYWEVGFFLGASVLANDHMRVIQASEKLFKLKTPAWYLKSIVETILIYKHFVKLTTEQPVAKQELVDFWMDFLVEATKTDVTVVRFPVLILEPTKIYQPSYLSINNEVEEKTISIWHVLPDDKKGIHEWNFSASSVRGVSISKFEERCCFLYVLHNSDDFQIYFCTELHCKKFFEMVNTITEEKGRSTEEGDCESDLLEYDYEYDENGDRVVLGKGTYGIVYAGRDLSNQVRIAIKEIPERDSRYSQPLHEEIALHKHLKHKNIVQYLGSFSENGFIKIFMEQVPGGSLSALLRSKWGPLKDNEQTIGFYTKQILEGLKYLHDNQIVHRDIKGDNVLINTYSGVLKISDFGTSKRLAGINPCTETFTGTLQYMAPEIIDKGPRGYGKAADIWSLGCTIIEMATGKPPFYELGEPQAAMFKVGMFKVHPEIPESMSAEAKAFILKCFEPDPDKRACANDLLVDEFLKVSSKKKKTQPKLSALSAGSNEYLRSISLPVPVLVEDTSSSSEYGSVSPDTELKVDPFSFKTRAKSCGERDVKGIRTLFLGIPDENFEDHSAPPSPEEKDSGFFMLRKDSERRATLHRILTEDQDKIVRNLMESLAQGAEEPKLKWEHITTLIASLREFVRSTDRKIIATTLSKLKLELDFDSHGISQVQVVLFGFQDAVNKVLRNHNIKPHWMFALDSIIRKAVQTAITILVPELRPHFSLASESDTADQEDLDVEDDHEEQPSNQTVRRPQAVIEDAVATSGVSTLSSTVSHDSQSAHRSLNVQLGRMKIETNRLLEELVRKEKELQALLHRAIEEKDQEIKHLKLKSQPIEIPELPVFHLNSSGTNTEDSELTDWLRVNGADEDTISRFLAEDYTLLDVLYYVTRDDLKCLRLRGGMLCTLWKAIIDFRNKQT
# [18] = target: T2, Aurora kinase C (Homo sapiens); conditions: at 1 µM
# [19] = target: Tyrosine-protein kinase receptor UFO (Homo sapiens) (UniProt P30530); conditions: at 1 µM
# Chain of Tyrosine-protein kinase BTK (Homo sapiens) (Q06187 whole entry): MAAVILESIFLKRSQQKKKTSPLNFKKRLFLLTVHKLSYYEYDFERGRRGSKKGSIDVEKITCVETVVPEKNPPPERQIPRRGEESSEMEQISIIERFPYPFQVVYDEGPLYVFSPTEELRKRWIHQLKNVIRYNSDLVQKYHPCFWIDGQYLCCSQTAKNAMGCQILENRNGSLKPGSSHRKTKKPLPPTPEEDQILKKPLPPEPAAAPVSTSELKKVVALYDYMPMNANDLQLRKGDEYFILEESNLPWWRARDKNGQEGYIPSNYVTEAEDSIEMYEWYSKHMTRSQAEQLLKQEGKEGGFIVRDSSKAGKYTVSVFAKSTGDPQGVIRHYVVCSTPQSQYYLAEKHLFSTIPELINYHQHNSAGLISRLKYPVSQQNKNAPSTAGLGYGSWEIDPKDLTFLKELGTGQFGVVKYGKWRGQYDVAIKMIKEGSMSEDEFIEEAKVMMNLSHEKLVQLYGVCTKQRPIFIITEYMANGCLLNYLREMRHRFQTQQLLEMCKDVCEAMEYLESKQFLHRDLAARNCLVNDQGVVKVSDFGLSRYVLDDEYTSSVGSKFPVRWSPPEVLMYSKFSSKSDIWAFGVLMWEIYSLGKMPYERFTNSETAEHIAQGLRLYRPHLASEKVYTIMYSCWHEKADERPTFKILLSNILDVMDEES
# Chain of Tyrosine-protein kinase ABL1 (Homo sapiens) (P00519 whole entry): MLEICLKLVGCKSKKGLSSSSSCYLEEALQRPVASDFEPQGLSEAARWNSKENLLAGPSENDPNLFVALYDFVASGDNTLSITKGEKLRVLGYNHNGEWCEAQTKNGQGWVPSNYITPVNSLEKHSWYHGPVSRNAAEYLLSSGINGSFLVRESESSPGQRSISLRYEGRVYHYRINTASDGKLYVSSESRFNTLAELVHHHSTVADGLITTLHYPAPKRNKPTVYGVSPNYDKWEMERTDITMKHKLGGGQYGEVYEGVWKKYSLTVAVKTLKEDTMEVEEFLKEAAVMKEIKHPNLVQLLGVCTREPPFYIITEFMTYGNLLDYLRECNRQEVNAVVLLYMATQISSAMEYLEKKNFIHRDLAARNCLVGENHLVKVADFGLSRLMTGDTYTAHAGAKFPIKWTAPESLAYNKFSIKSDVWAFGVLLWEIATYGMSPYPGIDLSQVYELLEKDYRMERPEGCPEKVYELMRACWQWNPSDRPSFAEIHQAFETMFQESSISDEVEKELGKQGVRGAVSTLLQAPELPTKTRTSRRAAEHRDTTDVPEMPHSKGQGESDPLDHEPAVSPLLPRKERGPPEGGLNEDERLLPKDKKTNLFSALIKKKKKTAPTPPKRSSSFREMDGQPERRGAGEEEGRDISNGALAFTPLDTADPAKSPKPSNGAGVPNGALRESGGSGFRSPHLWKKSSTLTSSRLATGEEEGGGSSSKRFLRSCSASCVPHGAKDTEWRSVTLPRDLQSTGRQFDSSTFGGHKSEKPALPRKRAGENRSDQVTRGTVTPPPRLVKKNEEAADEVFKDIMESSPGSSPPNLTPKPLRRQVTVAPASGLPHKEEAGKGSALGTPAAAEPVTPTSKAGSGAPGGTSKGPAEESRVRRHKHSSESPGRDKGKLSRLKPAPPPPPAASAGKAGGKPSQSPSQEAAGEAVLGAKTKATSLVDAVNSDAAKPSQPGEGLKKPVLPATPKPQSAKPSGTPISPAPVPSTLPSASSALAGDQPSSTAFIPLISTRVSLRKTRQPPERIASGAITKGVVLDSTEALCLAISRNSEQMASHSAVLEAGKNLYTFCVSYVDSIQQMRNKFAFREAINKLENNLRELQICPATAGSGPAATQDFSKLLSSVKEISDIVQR
# Chain of Tyrosine-protein kinase ABL2 (Homo sapiens) (P42684 whole entry): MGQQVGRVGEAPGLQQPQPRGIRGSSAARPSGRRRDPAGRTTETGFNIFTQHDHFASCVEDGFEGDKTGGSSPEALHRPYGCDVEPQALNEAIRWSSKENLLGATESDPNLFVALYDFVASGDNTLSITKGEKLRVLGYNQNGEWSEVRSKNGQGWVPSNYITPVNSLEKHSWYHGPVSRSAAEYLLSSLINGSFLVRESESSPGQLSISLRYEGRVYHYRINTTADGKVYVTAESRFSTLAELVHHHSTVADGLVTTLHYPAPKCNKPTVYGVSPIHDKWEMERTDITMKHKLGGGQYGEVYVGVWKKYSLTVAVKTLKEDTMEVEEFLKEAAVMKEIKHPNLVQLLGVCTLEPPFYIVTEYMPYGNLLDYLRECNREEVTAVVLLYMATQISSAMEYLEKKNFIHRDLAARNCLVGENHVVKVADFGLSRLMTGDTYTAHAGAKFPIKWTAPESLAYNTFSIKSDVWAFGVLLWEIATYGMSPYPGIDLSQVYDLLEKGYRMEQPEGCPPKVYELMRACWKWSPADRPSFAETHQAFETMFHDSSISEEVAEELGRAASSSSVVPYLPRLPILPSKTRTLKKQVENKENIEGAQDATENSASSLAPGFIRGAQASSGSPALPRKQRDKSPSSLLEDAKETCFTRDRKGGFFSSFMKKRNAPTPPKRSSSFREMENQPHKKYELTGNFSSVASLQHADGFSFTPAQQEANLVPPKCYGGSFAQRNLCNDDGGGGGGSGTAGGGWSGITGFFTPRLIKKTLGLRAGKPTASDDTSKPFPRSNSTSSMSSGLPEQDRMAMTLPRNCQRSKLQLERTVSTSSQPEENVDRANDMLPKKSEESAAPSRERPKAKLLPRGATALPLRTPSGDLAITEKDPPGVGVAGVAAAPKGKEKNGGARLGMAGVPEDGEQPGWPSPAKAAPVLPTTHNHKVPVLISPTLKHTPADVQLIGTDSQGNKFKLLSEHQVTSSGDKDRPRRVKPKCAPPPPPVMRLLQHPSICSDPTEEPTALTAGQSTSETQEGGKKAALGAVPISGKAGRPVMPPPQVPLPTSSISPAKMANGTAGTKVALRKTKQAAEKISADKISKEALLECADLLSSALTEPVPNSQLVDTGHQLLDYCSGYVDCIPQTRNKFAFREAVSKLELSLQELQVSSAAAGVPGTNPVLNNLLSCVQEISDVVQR
# Chain of Protein-tyrosine kinase 6 (Homo sapiens) (Q13882 whole entry, looked up): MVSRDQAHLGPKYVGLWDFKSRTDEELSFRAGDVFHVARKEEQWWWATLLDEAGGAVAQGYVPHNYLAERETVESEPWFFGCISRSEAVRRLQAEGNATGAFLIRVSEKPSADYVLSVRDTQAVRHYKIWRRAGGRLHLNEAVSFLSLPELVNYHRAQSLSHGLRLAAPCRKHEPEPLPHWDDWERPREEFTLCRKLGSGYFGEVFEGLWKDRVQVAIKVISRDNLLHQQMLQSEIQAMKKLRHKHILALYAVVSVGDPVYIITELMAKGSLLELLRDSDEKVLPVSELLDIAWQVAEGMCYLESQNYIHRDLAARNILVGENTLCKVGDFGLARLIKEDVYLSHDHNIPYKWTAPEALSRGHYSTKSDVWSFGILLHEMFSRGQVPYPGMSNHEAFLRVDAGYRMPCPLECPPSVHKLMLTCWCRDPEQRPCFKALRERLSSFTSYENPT
# Chain of Tyrosine-protein kinase Blk (Homo sapiens) (P51451 2-505 limits assumed): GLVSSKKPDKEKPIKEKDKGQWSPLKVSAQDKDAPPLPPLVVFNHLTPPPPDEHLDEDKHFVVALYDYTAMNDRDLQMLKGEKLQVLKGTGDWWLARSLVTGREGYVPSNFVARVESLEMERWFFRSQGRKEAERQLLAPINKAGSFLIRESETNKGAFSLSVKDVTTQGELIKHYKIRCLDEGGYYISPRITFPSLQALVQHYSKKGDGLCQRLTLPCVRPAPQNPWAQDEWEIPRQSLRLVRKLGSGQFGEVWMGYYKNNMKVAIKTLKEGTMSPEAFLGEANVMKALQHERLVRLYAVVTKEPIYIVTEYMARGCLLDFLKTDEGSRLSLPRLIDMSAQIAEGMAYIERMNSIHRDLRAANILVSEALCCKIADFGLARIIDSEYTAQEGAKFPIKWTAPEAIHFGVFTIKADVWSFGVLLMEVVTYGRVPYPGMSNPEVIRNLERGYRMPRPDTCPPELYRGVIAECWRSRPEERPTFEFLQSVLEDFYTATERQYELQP
# Chain of Tyrosine-protein kinase receptor UFO (Homo sapiens) (P30530 whole entry): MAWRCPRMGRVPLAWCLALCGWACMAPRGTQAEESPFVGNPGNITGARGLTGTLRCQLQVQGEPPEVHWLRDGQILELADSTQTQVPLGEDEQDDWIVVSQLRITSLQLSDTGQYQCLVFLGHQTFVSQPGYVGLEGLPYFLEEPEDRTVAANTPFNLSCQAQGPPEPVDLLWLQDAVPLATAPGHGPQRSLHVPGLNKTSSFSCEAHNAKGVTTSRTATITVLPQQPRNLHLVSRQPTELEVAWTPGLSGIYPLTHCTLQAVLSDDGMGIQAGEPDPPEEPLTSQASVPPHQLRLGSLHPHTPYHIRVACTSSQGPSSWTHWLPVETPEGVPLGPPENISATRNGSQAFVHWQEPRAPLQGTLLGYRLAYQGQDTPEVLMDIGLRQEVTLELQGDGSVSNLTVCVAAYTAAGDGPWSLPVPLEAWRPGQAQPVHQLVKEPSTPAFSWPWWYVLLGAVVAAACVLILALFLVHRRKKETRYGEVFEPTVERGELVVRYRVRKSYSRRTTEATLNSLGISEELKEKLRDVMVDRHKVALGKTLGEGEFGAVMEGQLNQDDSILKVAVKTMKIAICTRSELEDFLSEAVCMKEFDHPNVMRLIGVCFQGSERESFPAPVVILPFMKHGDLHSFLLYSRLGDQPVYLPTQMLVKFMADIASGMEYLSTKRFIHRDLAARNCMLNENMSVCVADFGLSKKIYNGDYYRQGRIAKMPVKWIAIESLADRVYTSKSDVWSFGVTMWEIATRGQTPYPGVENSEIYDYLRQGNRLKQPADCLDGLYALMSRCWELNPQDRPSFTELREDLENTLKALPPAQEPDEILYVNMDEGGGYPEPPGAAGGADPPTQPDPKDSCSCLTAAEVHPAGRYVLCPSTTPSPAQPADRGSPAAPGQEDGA
structure (smiles),measurement,setting,value
COc1ccc2c(c1)c(C1=C(c3c[nH]c4ccccc34)C(=O)NC1=O)cn2CCCN(C)C,residual activity,[1],107%
same,residual activity,[2],114%
same,residual activity,[3],113%
same,residual activity,[4],74%
same,residual activity,[5],100%
same,residual activity,[6],97%
same,residual activity,[7],39%
same,residual activity,[8],7%
same,residual activity,[9],59%
same,residual activity,[10],40%
same,residual activity,[11],98%
same,residual activity,[12],82%
same,residual activity,[13],57%
same,residual activity,[14],7%
CN([C@@H](Cc1ccc(OS(=O)(=O)c2cccc3cnccc23)cc1)C(=O)N1CCN(c2ccccc2)CC1)S(=O)(=O)c1cccc2cnccc12,residual activity,[2],86%
same,residual activity,[15],100%
same,residual activity,[16],86%
same,residual activity,[13],98%
same,residual activity,[14],81%
O=C1NC(=O)C(c2cn(CCCn3ccnc3)c3ccccc23)=C1Nc1ccccc1,residual activity,[17],76%
same,residual activity,[3],111%
same,residual activity,[4],60%
same,residual activity,[6],72%
same,residual activity,[9],67%
same,residual activity,[10],66%
same,residual activity,[14],33%
CC(C)N(CCC(=O)c1ccc2ccccc2c1)Cc1ccccc1,residual activity,[8],83%
same,residual activity,[18],76%
same,residual activity,[9],61%
same,residual activity,[19],69%
same,residual activity,[10],74%
CCOc1nc(NC(=O)Cc2cc(OC)ccc2OC)cc(N)c1C#N,residual activity,[18],78%
same,residual activity,[11],60%
same,residual activity,[12],50%
same,residual activity,[15],81%
same,residual activity,[16],78%
O=c1cc(N2CCOCC2)oc2c(-c3ccccc3)cccc12,residual activity,[11],101%
same,residual activity,[12],101%
CCN1/C(=C/C(C)=O)Sc2ccc(OC)cc21,residual activity,[2],79%
same,residual activity,[4],81%
same,residual activity,[8],122%
same,residual activity,[19],77%
same,residual activity,[10],75%
O=C1NC(=O)C(c2cn(CCCO)c3ncccc23)=C1c1cnccn1,residual activity,[17],78%
same,residual activity,[5],78%
same,residual activity,[6],81%
same,residual activity,[7],14%
same,residual activity,[8],9%
same,residual activity,[18],97%
same,residual activity,[9],88%
same,residual activity,[19],61%
same,residual activity,[10],59%
same,residual activity,[13],78%
same,residual activity,[14],69%
CC(C)(C)c1nc2c3ccc(F)cc3c3c(=O)[nH]ccc3c2[nH]1,residual activity,[17],35%
same,residual activity,[4],100%
same,residual activity,[5],13%
same,residual activity,[6],25%
same,residual activity,[7],1%
same,residual activity,[8],-1%
same,residual activity,[18],11%
same,residual activity,[9],7%
same,residual activity,[19],40%
same,residual activity,[10],59%
same,residual activity,[15],71%
same,residual activity,[16],59%
O=C(c1cc2cc(O)ccc2[nH]1)c1cc2cc(O)ccc2[nH]1,residual activity,[1],11%
same,residual activity,[2],-6%
same,residual activity,[3],27%
same,residual activity,[4],4%
same,residual activity,[5],23%
same,residual activity,[6],6%
same,residual activity,[7],9%
same,residual activity,[8],-1%
same,residual activity,[18],61%
same,residual activity,[9],24%
same,residual activity,[19],50%
same,residual activity,[10],15%
same,residual activity,[15],78%
same,residual activity,[16],34%
same,residual activity,[13],6%
same,residual activity,[14],1%
O=c1c(-c2ccc(F)cc2)c(-c2ccncc2)[nH]n1-c1ccc(Cl)cc1,residual activity,[17],119%
same,residual activity,[2],68%
same,residual activity,[4],53%
same,residual activity,[11],59%
same,residual activity,[12],7%
same,residual activity,[13],101%
same,residual activity,[14],74%
COc1ccc(Cl)cc1NC(=O)Nc1cc(C)nc2ccccc12,residual activity,[1],87%
same,residual activity,[2],145%
same,residual activity,[5],89%
same,residual activity,[6],136%
same,residual activity,[19],98%
same,residual activity,[10],88%
same,residual activity,[14],78%
O=C1Cc2c([nH]c3ccc(Br)cc23)-c2ccccc2N1,residual activity,[1],64%
same,residual activity,[2],39%
same,residual activity,[3],76%
same,residual activity,[4],45%
same,residual activity,[5],97%
same,residual activity,[6],66%
same,residual activity,[7],69%
same,residual activity,[8],15%
same,residual activity,[18],76%
same,residual activity,[9],71%
same,residual activity,[11],95%
same,residual activity,[12],72%
O=C(Nc1ccc(Cl)cc1)c1ccccc1NCc1ccncc1,residual activity,[1],81%
same,residual activity,[2],52%
same,residual activity,[5],39%
same,residual activity,[6],18%
same,residual activity,[7],100%
same,residual activity,[8],37%
same,residual activity,[9],70%
same,residual activity,[11],21%
same,residual activity,[12],1%
CN(C)S(=O)(=O)c1ccc2c(c1)/C(=C/c1cc3c([nH]1)CCCC3)C(=O)N2,residual activity,[1],77%
same,residual activity,[2],72%
same,residual activity,[3],114%
same,residual activity,[4],75%
same,residual activity,[5],36%
same,residual activity,[6],13%
same,residual activity,[7],-1%
same,residual activity,[8],1%
same,residual activity,[18],75%
same,residual activity,[9],52%
same,residual activity,[19],51%
same,residual activity,[10],36%
same,residual activity,[11],98%
same,residual activity,[12],94%
same,residual activity,[15],91%
same,residual activity,[16],50%
same,residual activity,[13],10%
same,residual activity,[14],2%
Nc1nccc(-c2c(-c3ccc(F)cc3)ncn2C2CCNCC2)n1,residual activity,[4],65%
same,residual activity,[8],72%
same,residual activity,[9],78%
same,residual activity,[12],30%
CSc1nc(-c2ccc(F)cc2)c(-c2ccnc(NC(C)c3ccccc3)c2)[nH]1 (centres undefined),residual activity,[17],86%
same,residual activity,[7],46%
same,residual activity,[8],13%
same,residual activity,[19],101%
same,residual activity,[10],85%
same,residual activity,[12],89%
same,residual activity,[15],90%
same,residual activity,[16],91%
same,residual activity,[13],98%
same,residual activity,[14],63%
